From PubChem BioAssay AID1159580 (chemical genetic matrix, 2015)
The campaign covered roughly 5,500 compounds. About 2,000 (36%) were called active. Roughly 18% stayed inconclusive and do not appear here. Cut-off read from the data, not from the text of the source: active = normalized growth mostly below about 0.91 (no sharp cut-off); inconclusive = no clear call, values can overlap the other calls; inactive = mostly above about 0.92. This is one part of the list.

Assay: chemical genetic growth profiling, strain panel (AID 1159580);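 note: tested at 20 µM; growth read once vehicle control cultures reached saturation at 30 °C; 1 = growth at the plate median or of vehicle wells; lower values mean less growth of the strain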
Details: growth OD

Measured: normalized growth

COP(=O)(OC)OC=C(Cl)Cl
inactive: S. cerevisiae deletion strains, locus YJR075W, strain HOC1, hits give low values 0.962 | S. cerevisiae deletion strains, locus YKL009W, strain mrt4, hits give low values 0.951 | S. cerevisiae deletion strains, locus YKL068W, hits give low values 0.986 | S. cerevisiae deletion strains, locus YKL085W, strain MDH1 (second series), hits give low values 0.981 | S. cerevisiae deletion strains, locus YKL085W, strain MDH1, hits give low values 0.981 | S. cerevisiae deletion strains, locus YKL160W, strain elf1, hits give low values 0.999 | S. cerevisiae deletion strains, locus YKL190W, strain CNB1, hits give low values 0.994 | S. cerevisiae deletion strains, locus YKR001C, strain vps1, hits give low values 0.992 | S. cerevisiae deletion strains, locus YKR026C, strain gcn3, hits give low values 1.01 | S. cerevisiae deletion strains, locus YKR091W, strain srl3, hits give low values 0.997 | S. cerevisiae deletion strains, locus YLL001W, strain dnm1, hits give low values 1.01 | S. cerevisiae deletion strains, locus YLL026W, hits give low values 0.997 | S. cerevisiae deletion strains, locus YLL041C, strain sdh2, hits give low values 1 | S. cerevisiae deletion strains, locus YLR027C, strain aat2, hits give low values 1 | S. cerevisiae deletion strains, locus YLR039C, strain RIC1, hits give low values 0.979 | S. cerevisiae deletion strains, locus YLR058C, strain SHM2, hits give low values 0.983 | S. cerevisiae deletion strains, locus YLR102C, strain apc9, hits give low values 0.977 | S. cerevisiae deletion strains, locus YLR113W, strain HOG1, hits give low values 1.02 | S. cerevisiae deletion strains, locus YLR221C, strain rsa3, hits give low values 0.999 | S. cerevisiae deletion strains, locus YLR258W, strain gsy2, hits give low values 0.999 | S. cerevisiae deletion strains, locus YLR262C, strain YPT6 (second series), hits give low values 1.01 | S. cerevisiae deletion strains, locus YLR262C, strain YPT6, hits give low values 0.97 | S. cerevisiae deletion strains, locus YLR268W, strain sec22, hits give low values 0.996 | S. cerevisiae deletion strains, locus YLR320W, strain mms22, hits give low values 1.01 | S. cerevisiae deletion strains, locus YLR330W, strain CHS5, hits give low values 0.996 | S. cerevisiae deletion strains, locus YLR342W, strain FKS1 (second series), hits give low values 0.971 | S. cerevisiae deletion strains, locus YLR342W, strain FKS1, hits give low values 0.983 | S. cerevisiae deletion strains, locus YLR357W, strain rsc2, hits give low values 1.07 | S. cerevisiae deletion strains, locus YLR370C, strain arc18, hits give low values 0.999 | S. cerevisiae deletion strains, locus YLR371W, strain rom2, hits give low values 0.989 | S. cerevisiae deletion strains, locus YLR384C, strain iki3, hits give low values 0.998 | S. cerevisiae deletion strains, locus YLR418C, strain cdc73, hits give low values 1.01 | S. cerevisiae deletion strains, locus YML016C, strain PPZ1, hits give low values 0.986 | S. cerevisiae deletion strains, locus YML032C, strain rad52, hits give low values 0.978 | S. cerevisiae deletion strains, locus YML120C, strain ndi1, hits give low values 0.981 | S. cerevisiae deletion strains, locus YML124C, strain tub3, hits give low values 0.992 | S. cerevisiae deletion strains, locus YMR058W, strain fet3, hits give low values 0.994 | S. cerevisiae deletion strains, locus YMR078C, strain ctf18, hits give low values 0.992 | S. cerevisiae deletion strains, locus YMR125W, strain sto1, hits give low values 0.982 | S. cerevisiae deletion strains, locus YMR129W, hits give low values 0.992 | S. cerevisiae deletion strains, locus YMR205C, strain PFK2, hits give low values 0.991 | S. cerevisiae deletion strains, locus YMR223W, strain ubp8, hits give low values 0.985 | S. cerevisiae deletion strains, locus YMR231W, strain pep5, hits give low values 1.01 | S. cerevisiae deletion strains, locus YMR263W, strain SAP30, hits give low values 0.976 | S. cerevisiae deletion strains, locus YMR307W, strain GAS1, hits give low values 1.1 | S. cerevisiae deletion strains, locus YNL067W, strain RPL9B, hits give low values 0.963 | S. cerevisiae deletion strains, locus YNL071W, strain lat1, hits give low values 1.01 | S. cerevisiae deletion strains, locus YNL128W, strain TEP1, hits give low values 0.956 | S. cerevisiae deletion strains, locus YNL153C, strain GIM3, hits give low values 0.986 | S. cerevisiae deletion strains, locus YNL183C, strain NPR1, hits give low values 0.998 | S. cerevisiae deletion strains, locus YNL209W, strain ssb2, hits give low values 0.998 | S. cerevisiae deletion strains, locus YNL233W, strain BNI4, hits give low values 0.977 | S. cerevisiae deletion strains, locus YNL248C, strain rpa49, hits give low values 0.994 | S. cerevisiae deletion strains, locus YNL250W, strain rad50, hits give low values 0.988 | S. cerevisiae deletion strains, locus YNL271C, strain bni1, hits give low values 0.98 | S. cerevisiae deletion strains, locus YNL298W, strain CLA4, hits give low values 1 | S. cerevisiae deletion strains, locus YNL307C, strain MCK1, hits give low values 1 | S. cerevisiae deletion strains, locus YNL322C, strain KRE1 (second series), hits give low values 1.02 | S. cerevisiae deletion strains, locus YNL322C, strain KRE1, hits give low values 0.985 | S. cerevisiae deletion strains, locus YNR049C, strain mso1, hits give low values 0.982 | S. cerevisiae deletion strains, locus YNR052C, strain pop2, hits give low values 0.991 | S. cerevisiae deletion strains, locus YOL006C, strain TOP1, hits give low values 1.01 | S. cerevisiae deletion strains, locus YOL012C, strain htz1 1.06 | S. cerevisiae deletion strains, locus YOL147C, strain pex11, hits give low values 1 | S. cerevisiae deletion strains, locus YOR001W, strain rrp6, hits give low values 0.996 | S. cerevisiae deletion strains, locus YOR061W, strain CKA2, hits give low values 0.96 | S. cerevisiae deletion strains, locus YOR069W, strain VPS5, hits give low values 0.98 | S. cerevisiae deletion strains, locus YOR070C, strain gyp1, hits give low values 0.99 | S. cerevisiae deletion strains, locus YOR080W, strain dia2, hits give low values 0.987 | S. cerevisiae deletion strains, locus YOR083W, strain WHI5, hits give low values 0.987 | S. cerevisiae deletion strains, locus YOR106W, strain vam3, hits give low values 0.983 | S. cerevisiae deletion strains, locus YOR136W, strain idh2, hits give low values 0.986 | S. cerevisiae deletion strains, locus YOR144C, strain elg1, hits give low values 0.984 | S. cerevisiae deletion strains, locus YOR184W, strain ser1, hits give low values 0.998 | S. cerevisiae deletion strains, locus YOR231W, strain MKK1, hits give low values 1.05 | S. cerevisiae deletion strains, locus YOR265W, strain rbl2, hits give low values 0.988 | S. cerevisiae deletion strains, locus YOR270C, strain vph1, hits give low values 0.976 | S. cerevisiae deletion strains, locus YOR290C, strain snf2, hits give low values 0.997 | S. cerevisiae deletion strains, locus YOR316C, strain cot1, hits give low values 0.971 | S. cerevisiae deletion strains, locus YPL051W, strain arl3, hits give low values 0.998 | S. cerevisiae deletion strains, locus YPL055C, strain LGE1, hits give low values 0.998 | S. cerevisiae deletion strains, locus YPL078C, strain atp4, hits give low values 0.99 | S. cerevisiae deletion strains, locus YPL106C, strain sse1, hits give low values 0.992 | S. cerevisiae deletion strains, locus YPL240C, strain hsp82, hits give low values 1 | S. cerevisiae deletion strains, locus YPL241C, strain CIN2, hits give low values 0.98 | S. cerevisiae deletion strains, locus YPL256C, strain CLN2, hits give low values 1.05 | S. cerevisiae deletion strains, locus YPR119W, strain clb2, hits give low values 0.997 | S. cerevisiae deletion strains, locus YPR141C, strain kar3, hits give low values 0.972 | S. cerevisiae deletion strains, locus YPR163C, strain tif3, hits give low values 0.995 | S. cerevisiae deletion strains, locus YPR167C, strain met16, hits give low values 0.976 | S. cerevisiae deletion strains, strain wtn01, hits give low values 0.995 | S. cerevisiae strains, strain wild type, hits give low values 0.997
